Experimental data from ChEMBL document CHEMBL3433997, “St. Jude Leishmania screening dataset” (2016).
Where “and” joins values, the source holds several entries; their conditions need not be identical. Identical values can stand only once.

Tests used:
Format in all cases: functional
[1] = molecular target: Solute carrier family 2, facilitated glucose transporter member 1 (Homo sapiens) (UniProt P11166); assay: ST_JUDE_LEISH: Cytotoxicity at 2uM final concentration against transgenic Leishmania Mexicana promastigotes LmGLUT1 that are glucose transport deficient and complemented with the human glucose transporter GLUT1. Activity is measured by DNA content using SYBR green in vitro
Chain of Solute carrier family 2, facilitated glucose transporter member 1 (Homo sapiens) (P11166 whole entry): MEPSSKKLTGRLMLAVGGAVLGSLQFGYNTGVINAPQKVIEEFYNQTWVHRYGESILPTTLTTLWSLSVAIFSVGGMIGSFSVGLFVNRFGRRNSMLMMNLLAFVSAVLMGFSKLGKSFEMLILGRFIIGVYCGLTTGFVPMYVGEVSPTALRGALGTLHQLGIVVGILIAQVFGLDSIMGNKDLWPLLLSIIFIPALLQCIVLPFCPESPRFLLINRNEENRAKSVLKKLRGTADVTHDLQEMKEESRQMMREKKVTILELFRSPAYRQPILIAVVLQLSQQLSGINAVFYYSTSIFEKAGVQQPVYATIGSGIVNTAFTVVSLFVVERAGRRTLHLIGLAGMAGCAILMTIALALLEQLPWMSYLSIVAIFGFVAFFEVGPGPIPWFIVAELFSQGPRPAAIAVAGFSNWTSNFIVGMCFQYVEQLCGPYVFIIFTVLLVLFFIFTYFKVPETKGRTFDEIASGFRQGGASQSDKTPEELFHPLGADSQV

[2] = molecular target: Hexose transporter 1 (Plasmodium falciparum) (UniProt O97467); assay: ST_JUDE_LEISH: Cytotoxicity at 2uM final concentration against transgenic Leishmania Mexicana promastigotes LmPfHT that are glucose transport deficient and complemented with the Plasmodium falciparum hexose transporter. Activity is measured by DNA content using SYBR green in vitro
[3] = molecular target: Glucose transporter (Leishmania mexicana) (UniProt O61059); assay: ST_JUDE_LEISH: Cytotoxicity at 2uM final concentration against transgenic Leishmania Mexicana promastigotes LmGT2 that are glucose transport deficient and complemented with the L. Mexicana glucose transporter 2. Activity is measured by DNA content using SYBR green in vitro

SMILES | inhibition [1] | inhibition [2] | inhibition [3]
CNCCN(C)C(=O)Oc1c(Cl)c(C)nc(C)c1-c1ccc(Oc2ccc(OC(F)(F)F)cc2)cc1 | 4.11% | 4.04% | 4.28%
Cc1c2ccncc2c(C)c2c1[nH]c1ccccc12 | 17.5% | 20.9% | 14.7%
COc1ccc(CC(C)NCC(O)c2cccc(Cl)c2F)cc1 (configuration not stated) | 1.96% | -0.19% | 0.32%
Oc1ccc2[nH]cc(C3=CCN(CCc4ccccc4)CC3)c2c1 | 15.8% | 18.1% | 13.4%
COc1ccc(C(=O)c2ccc3[nH]cc(C4=CCN(C)CC4)c3c2)cc1 | -0.74% | -1.41% | 0.07%
O=C(/C=C/c1ccc(Cl)c(Cl)c1)N1CCC(CN2CCC(c3c[nH]c4ccc(NS(=O)(=O)c5cccs5)cc34)CC2)CC1 | 6.53% | 5.86% | 5.21%
CC[C@H]1CN2CC[C@@H]1C[C@@H]2[C@@H](O)c1cc(-c2ccc(F)cc2)nc2ccc(OC)cc12 | 4.08% | 3.07% | 5.29%
O=C(/C=C/c1ccc(Cl)c(Cl)c1)NC1CCC(N2CCC(c3c[nH]c4ccccc34)CC2)CC1 (configuration not stated) | 26% | 6.98% | 4.41%
COc1ccc(CC(C)NCC(O)c2cccc(C(F)(F)F)c2)cc1 (configuration not stated) | 9.76% | 8.74% | 8.93%
COc1cccc(C2(C)CCN(CCCCNC(=O)c3ccc(NC(=O)c4ccc(Cl)cc4)cc3)CC2)c1 | -1.81% | -1.78% | -3.4%
O=C(/C=C/c1cccc(F)c1)NC1CCC(CN2CCC(c3c[nH]c4ccccc34)CC2)CC1 (configuration not stated) | 2.52% and 1.33% | -0.05% and 2.1% | -1.71% and 2.77%
CC(=O)Nc1ccc2[nH]cc(C3CCN(CC4CCC(NC(=O)/C=C/c5ccc(Cl)c(Cl)c5)CC4)CC3)c2c1 (configuration not stated) | -0.34% and -0.54% | -0.56% and -1.03% | 0.33% and -0.43%
COc1cccc(C2(NC[C@@H](O)[C@H](Cc3ccccc3)NC(=O)c3ccccc3)CCCCC2)c1 | 0.07% | -1.37% | -4.56%
CCCN(CC(=O)NCCc1ccccc1)c1ccc(C#N)c2ccccc12 | 2.23% | 1.5% | 1.66%
c1ccc2c(NCCCCCCNc3c4ccccc4nc4ccccc34)c3ccccc3nc2c1 | 5.54% | 6.29% | 4.31%
O=C(Nc1cc(C(F)(F)F)cc(C(F)(F)F)c1)NC1CCC(CN2CCC(c3c[nH]c4ccccc34)CC2)CC1 (configuration not stated) | -2.79% and 4.32% | -1.6% and 4.26% | -0.26% and 2.03%
CC(Cc1ccc(C(C)(C)C)cc1)NCC(O)c1ccccc1 (configuration not stated) | 2.91% | -0.46% | 0.43%

SMILES | inhibition [1] | inhibition [2] | inhibition [3]
Oc1ccccc1CN1CCC(CCOC(c2ccccc2)c2ccc(Cl)cc2)CC1 (configuration not stated) | 38.2% | 23.5% | 13.9%
O=C(C=Cc1ccc(-c2ccccc2)cc1)NC1CCC(CN2CCC(c3c[nH]c4ccccc34)CC2)CC1 (configuration not stated) | 6.41% and 5.7% | 7.57% and 7.18% | 6.53% and 3.78%
O=C(/C=C/c1ccc(Cl)c(Cl)c1)Nc1cccc(CN2CCC(c3c[nH]c4ccccc34)CC2)c1 | 8.01% | 6.99% | 5.33%
C1=C(c2c[nH]c3ccccc23)CCN(Cc2ccccc2)C1 | 1.51% | 0.32% | -0.23%
NC(=O)CN1CC=C(c2c[nH]c3ccc(Br)cc23)CC1 | -1.87% | 0.93% | 0.77%
Cc1cc(C)c(CC(C)NCC(O)c2cccc(C(F)(F)F)c2)c(C)c1 (configuration not stated) | 2.03% | -0.06% | -1.18%
CCN(CC)CCN1C(=O)C(O)(c2ccccc2Cl)c2c1cc(C(N)=O)cc2C(F)(F)F (configuration not stated) | 3.25% | 2.29% | 2.69%
CCC1(C)CC(CCNCc2ccccc2O)(c2ccc(F)cc2)CCO1 (configuration not stated) | 0.23% | 1.85% | -0.21%
CN(CC(=O)N1CCN(S(=O)(=O)c2cccc(Cl)c2)CC1CN1CCCC1)c1ccc(Cl)c(Cl)c1 (configuration not stated) | 0.54% | 1.78% | 2.07%
CC(Cc1ccc(SC(C)(C)C)cc1)NCC(O)c1cccc(Cl)c1 (configuration not stated) | -1.59% | -2.57% | -0.72%
CC(=O)Nc1ccc(CN2CCC(N(C)c3ccc(NC(=O)c4cccc(C)c4)cc3)CC2)cc1 | 8.7% | 10.9% | 9.57%
N#Cc1ccc(N(CC(=O)NCCc2ccccc2)CC2CC2)c2ccccc12 | 1.68% | 0.73% | 0.87%
CC(=O)N(Cc1ccccc1-c1cccc(CNCc2ccc3c(c2)OCO3)c1)C1CCN(Cc2ccccc2)CC1 | 3.8% | 5.58% | 3.79%
Cc1ccc(CC(C)NCC(O)c2cccc(C(F)(F)F)c2)c(C)c1 (configuration not stated) | 1.64% | 0.6% | 0.75%
CC(Cc1ccc(OCCCCOc2ccccc2)cc1)NCCc1ccccc1Cl (configuration not stated) | 15% | 19.8% | 7.82%
COC(=O)c1ccc(CC(C)NCC(O)c2ccccc2Cl)cc1 (configuration not stated) | 0.96% | 0.22% | 1.21%
CCCCCCC(C)(C)c1cc(O)c2c3c(c(=O)oc2c1)CCN(Cc1ccccc1)C3 | 3.18% | 4.84% | 8.58%
